# Data from PubChem BioAssay AID686979 (National Center for Advancing Translational Sciences (NCATS), 2013).
# About 50,000 (12%) of roughly 420,000 compounds were called active. Not shown: some 26% with an inconclusive outcome. The sample holds actives, similar compounds and a random draw of the others, so the mix is not that of the screen. Unmarked numbers belong to inactive results. Calls come from the whole dose curve; as a rule, active = well fitted inhibition curve with a large enough effect; inconclusive = small, poorly fitted or top-dose-only effect; inactive = flat fitted curve, though single readings scatter.
# Test: qHTS for Inhibitors of human tyrosyl-DNA phosphodiesterase 1 (TDP1): qHTS in cells in presence of CPT; note: nearly all actives have a fitted effect of over 55% in size
# Settings: chicken DT40 Tdp1-/-;hTDP1 cells + 20 nM CPT, ATP luminescence, 48 h; series mostly up to 46.2 µM; activity change, negative = growth inhibition: at the top concentration
# How it was run: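 Chicken DT40 Tdp1-/- cells stably complemented with human TDP1 were seeded at 400 cells/well in medium containing 20 nM camptothecin, exposed to pin-transferred compounds, and grown at 37 °C for at least 48 hr. Viability was read as ATP luminescence.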
# % is set by controls: 0 for no effect and ±100 for the full control effect; potency is the fitted concentration of half-maximal effect.
Structure (SMILES),"activity change, negative = growth inhibition",Potency
CSc1ccc(CCNC(=O)c2cnn(-c3ccccc3)c2-n2cccc2)cc1,,18.4 µM (active)
CCOC(=O)c1cc2c(=O)n3ccccc3nc2n(CC2CCCO2)c1=NC(=O)c1ccccc1F (stereo not drawn),-14.2%,
Cn1ncc(Br)c1C(=O)NC1CCCC1,-11.4%,
Cc1cc2c(cc1S(=O)(=O)NCc1ccc(Cl)cc1)OCC(=O)N2,-4.04%,
O=C(Nc1ccc(F)cc1)C(CCc1ccccc1)N1CCN(CC(=O)N2CCCC2)CC1 (stereo not drawn),-16.7%,
CC(=O)Nc1ccc(NC(=O)CCCNC(=O)c2ccc(Cl)cc2)cc1,-1.54%,
CCOC(=O)N1CCN(C(=O)COC(=O)c2cccc(S(C)(=O)=O)c2)CC1,-0.23%,
COc1ccc(C(CNC(=O)c2ccc(S(=O)(=O)Nc3ccccc3F)cc2)N(C)C)cc1 (stereo not drawn),-13.4%,
CCn1cc(CCC(=O)NCc2ccc(F)cc2)c2ccccc21,,16.4 µM (active)
O=C(CCc1ccccc1)NCc1ccc2c(c1)CCN2C(=O)c1ccccc1,,10.3 µM (active)
CC(C)(C)N1C(=O)c2c(C(=O)OCc3ccccc3)[nH]c(-c3ccccc3)c2C1=O,-26.7%,
CCN(CC)C(=O)C1=C(C)N(Cc2ccc(OC)cc2)C(=O)C(CC(=O)NCc2ccco2)C1 (stereo not drawn),-18.4%,
Cn1c(=O)c2ccccc2n(CC(=O)Nc2ccc3c(c2)OCCO3)c1=O,-23.7%,
OC(c1ccccc1)c1nc(/C=C/c2ccc(C(F)(F)F)cc2)cs1 (stereo not drawn),-21.7%,
Cn1cnc([N+](=O)[O-])c1Sc1ccccc1,,18.4 µM (active)
CCOc1ccc(NC(=O)Cn2c(C)ccc(C#N)c2=O)cc1,-0.0068%,
NNC(=O)c1ccc(COCC(F)(F)C(F)F)cc1,-3.54%,
O=C(NOCc1ccccc1)c1cccc([N+](=O)[O-])c1,9.86%,
C[C@H](NC(=O)c1ccccc1Cl)C(=O)OCCOc1cccc(Cl)c1,-17.7%,
O=c1c2c3c(sc2n(CCN2CCCC2)c(=O)n1Cc1ccccc1)CCCCC3,,13 µM (active)
Cc1ccnc(NC(=O)CCC(=O)N(CC(=O)NCc2ccccc2)Cc2ccco2)c1,37.5%,
CCN1C(=O)[C@H]2[C@@H](c3ccc(-c4ccc(OC)cc4)cc3)N[C@@](Cc3ccccc3)(C(=O)OC)[C@H]2C1=O,,18.4 µM (active)
CCOC(=O)CSc1nnc(NC(=O)C2CC(=O)N(c3ccc(F)cc3)C2)s1 (stereo not drawn),-2.28%,

Structure (SMILES),"activity change, negative = growth inhibition",Potency
CC(=O)Nc1cccc(-c2ccnc3c2CC(C)(C(=O)NCc2ccccc2)O3)c1 (stereo not drawn),,0.82 µM (active)
CN1C(=O)C2(OCCCO2)c2cc(Cl)ccc21,9.13%,
NNC(=O)c1ccc(Cl)cc1Cl,2.28%,
COC(=O)CSc1nc(C2CC2)nc2ccccc12,-15.9%,
Cc1ccc(S(=O)(=O)CCC(=O)OCc2ccccc2)cc1,7.5%,
CC(CC(=O)O)C(=O)c1ccc(Cl)c([N+](=O)[O-])c1 (stereo not drawn),-1.52%,
COc1cc(C(=O)NCC(=O)N2CC=C(c3ccccc3)CC2)cc(OC)c1OC,,16.4 µM (active)
CC(C)NC(=O)N1CCN(c2ccncc2S(=O)(=O)N2CCCCC2)CC1,2.06%,
CN(Cc1ccccc1)C(=O)C(=O)c1cn(CC(=O)N2CCCC2)c2ccccc12,-23.2%,
COc1ccc(CNc2c(CO)cnc3c2cnn3C)cc1,,8.2 µM (active)
COc1ccccc1-c1cc2nc(C)c(CCC(=O)NC3CCCCC3)c(C)n2n1,5.23%,
CC(=O)Nc1cc(-c2ccc(N3CCN(C)CC3)cc2)cn2c(-c3ccc(F)cc3)cnc12,,5.17 µM (active)
COc1ccc(-c2cc(-c3nc(-c4cc(OC)c(OC)c(OC)c4)no3)[nH]n2)c(OC)c1,,20.6 µM (active)
COc1ccc(Nc2nc(NCc3ccco3)nc(N/N=C/c3ccccc3Cl)n2)cc1,,20.6 µM (active)
C=CCc1c(C)nc2cc(-c3ccccc3)[nH]n2c1=O,-22.6%,
O=C(CNC(=O)c1cccs1)N/N=C/c1cccc(Br)c1,-7.89%,
Cc1cccc(C)c1NC(=O)NC1=CCCN1C,1.34%,
CCOC(=O)c1[nH]ncc1CN1CCCC(C(=O)c2ccc(OC)cc2C)C1 (stereo not drawn),9.78%,
Cc1ccc(S(=O)(=O)N2C[C@H]3C(=O)C[C@@H](c4cccc5ccccc45)N(S(=O)(=O)c4ccc(C)cc4)[C@H]3C[C@H]2c2ccc(Cl)cc2)cc1,1.73%,
CCOc1cc(C(=O)Nc2ccc(S(=O)(=O)Nc3cnc4ccccc4n3)cc2)cc(OCC)c1OCC,-5.96%,
COc1cc(OC)cc(C(=O)N[C@H](C(=O)OCC(=O)NC(C)c2ccccc2)C(C)C)c1 (stereo partly drawn),-11.1%,
CN(C)c1ccc(CNC23CN4CN(CN(C4)C2)C3)cc1,,8.2 µM (active)
Cc1c(NC(=O)C(C)Oc2cccc(Cl)c2)c(=O)n(-c2ccccc2)n1C (stereo not drawn),-19.3%,

Structure (SMILES),"activity change, negative = growth inhibition",Potency
CC(C)(C)C(=O)Nc1c(Br)c(C2CC2)nn1-c1ccccc1,-3.25%,
O=C(Nc1cccnc1Oc1ncnc2cc(Cl)ccc12)c1ccc(F)cc1,8.31%,
O=C(O)/C=C/c1cn(Cc2ccccc2)nc1-c1cccs1,1.59%,
Cc1ccc(-n2c(SCC(=O)NCCC3=CCCCC3)nc3n[nH]c(C)c3c2=N)cc1Cl,,11.6 µM (active)
CCOc1ccc(NC(=O)c2cc(C)nc3ccccc23)cc1,9.45%,
COc1ccc(NC(=O)NN2CCN(C)CC2)c(OC)c1,2.16%,
O=C(Nc1cccc(C(=O)O)c1)/C(=C\c1ccccc1)NC(=O)c1ccc(Br)o1,3.2%,
O=C(CN1CCN(C(=O)c2cccc(F)c2)CC1)Nc1ccccc1F,0.779%,
Cc1ccccc1NC(=O)CSc1ccc2nnc(-c3ccccn3)n2n1,-15.4%,
C=CCN(c1ccc(Cl)cc1)S(=O)(=O)c1cccc(C(=O)OCC(=O)N(C)C)c1,-1.6%,
CCOCCOCCC(C(=O)O)P(=O)(c1ccccc1)c1ccccc1 (stereo not drawn),-9.55%,
Cc1nnc(SCC(=O)Nc2ccc(S(=O)(=O)Nc3ccc(Cl)nn3)cc2)s1,-11.3%,
O=c1ccn([C@@H]2O[C@H](COP(=O)(O)OP(=O)(O)OP(=O)(O)O)[C@@H](O)[C@H]2O)c(=O)[nH]1,-29.6%,
CCOC(=O)C1CCN(C(c2cc3cc(C)cc(C)c3[nH]c2=O)c2nnnn2C2CCCCC2)CC1 (stereo not drawn),-25.1%,
C=CCNC(=S)N/N=C/c1ccc(OCc2ccccc2)cc1,-6.93%,
CCc1ccccc1OCC(=O)Nc1nnc(C2CC2)s1,-20.6%,
COc1ccc(CCNC(=O)CCC(=O)NC2CCCCC2)cc1OC,-17.8%,
CCCN(CC1CC1)C(=O)COC(=O)c1ccc(C)cc1O,6.29%,
CCCN=C1N(C)C[C@@H]2[C@@H]3C(=O)N(Cc4ccccc4)C(=O)[C@@H]3[C@](C)(C(=O)OC)N12,17.2%,
CCc1nc(SCC(=O)NNC(=O)c2ccc(C)cc2)c2ccccc2n1,-13.1%,
COC(=O)c1ccccc1NC(=O)Cn1c(=O)n(-c2cccc(C(F)(F)F)c2)c(=O)c2c(C)c(C)sc21,-13.6%,
CC(=O)Nc1ccc(S(=O)(=O)N2CCC(C(=O)NC3CC3)CC2)cc1,2.36%,
